Key:
Experiment in all cases: log2 ratio of Biotin-Ahx-Ub-VS probe labelling (fragment/DMSO); higher = less target engagement (more negative = stronger competition), active = hit call of the paper (q ≤ 0.05, log2 ratio ≤ -1)
Details in all cases: compound concentration: 200 uM; treatment time: 3 h
USP42 = target: T1, USP42 (UniProt Q9H9J4)
T1 sequence (whole entry): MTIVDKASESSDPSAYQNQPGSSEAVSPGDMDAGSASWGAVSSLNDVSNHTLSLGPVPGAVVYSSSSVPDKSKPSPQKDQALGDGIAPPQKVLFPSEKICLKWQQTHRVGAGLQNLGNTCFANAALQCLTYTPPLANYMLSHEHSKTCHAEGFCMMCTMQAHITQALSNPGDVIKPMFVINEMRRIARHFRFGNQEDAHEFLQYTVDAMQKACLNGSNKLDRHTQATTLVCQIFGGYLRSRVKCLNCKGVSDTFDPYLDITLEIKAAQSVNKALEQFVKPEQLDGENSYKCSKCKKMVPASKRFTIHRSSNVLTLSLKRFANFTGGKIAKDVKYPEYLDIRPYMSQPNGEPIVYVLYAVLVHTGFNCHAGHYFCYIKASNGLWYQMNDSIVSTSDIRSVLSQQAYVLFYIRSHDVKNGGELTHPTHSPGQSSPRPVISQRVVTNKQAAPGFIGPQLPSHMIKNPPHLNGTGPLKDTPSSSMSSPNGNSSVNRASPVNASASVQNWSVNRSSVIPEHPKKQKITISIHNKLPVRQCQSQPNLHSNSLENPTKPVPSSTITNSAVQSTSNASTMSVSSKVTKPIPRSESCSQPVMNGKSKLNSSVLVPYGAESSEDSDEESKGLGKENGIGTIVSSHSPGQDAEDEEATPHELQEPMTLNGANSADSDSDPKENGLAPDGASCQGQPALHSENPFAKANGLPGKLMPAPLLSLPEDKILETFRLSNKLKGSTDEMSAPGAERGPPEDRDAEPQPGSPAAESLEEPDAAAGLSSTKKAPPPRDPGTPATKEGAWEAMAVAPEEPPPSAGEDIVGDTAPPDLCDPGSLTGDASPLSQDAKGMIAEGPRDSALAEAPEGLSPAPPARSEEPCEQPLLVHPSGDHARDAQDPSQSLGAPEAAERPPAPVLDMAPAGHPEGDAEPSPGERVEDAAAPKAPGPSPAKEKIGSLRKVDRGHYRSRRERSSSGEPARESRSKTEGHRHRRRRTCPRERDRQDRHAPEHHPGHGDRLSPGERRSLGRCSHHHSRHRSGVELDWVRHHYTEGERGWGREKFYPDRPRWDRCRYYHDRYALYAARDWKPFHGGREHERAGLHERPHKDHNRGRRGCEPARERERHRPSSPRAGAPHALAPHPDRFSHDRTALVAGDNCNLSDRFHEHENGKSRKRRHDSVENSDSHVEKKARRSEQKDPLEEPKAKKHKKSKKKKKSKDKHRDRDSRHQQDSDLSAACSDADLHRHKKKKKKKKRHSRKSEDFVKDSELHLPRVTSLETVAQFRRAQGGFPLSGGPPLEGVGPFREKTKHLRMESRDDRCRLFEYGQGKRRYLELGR
In short: (§1)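 In triplicate, 495 µg of HEK293T lysate per sample was incubated with fragment at 200 µM or vehicle for 3 h. Biotin-Ahx-Ub-VS was then added to 0.5 µM final for 1 h, and labelled DUBs were captured with NeutrAvidin, digested with LysC and trypsin, and measured by diaPASEF LC-MS/MS. Data are average log2 fragment/vehicle ratios by unpaired t-test from global-median-normalised Spectronaut label-free quantities, restricted to proteins with ≥2 unique peptides.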

USP46 = USP46 (UniProt P62068)
Sequence of USP46 (P62068 whole entry): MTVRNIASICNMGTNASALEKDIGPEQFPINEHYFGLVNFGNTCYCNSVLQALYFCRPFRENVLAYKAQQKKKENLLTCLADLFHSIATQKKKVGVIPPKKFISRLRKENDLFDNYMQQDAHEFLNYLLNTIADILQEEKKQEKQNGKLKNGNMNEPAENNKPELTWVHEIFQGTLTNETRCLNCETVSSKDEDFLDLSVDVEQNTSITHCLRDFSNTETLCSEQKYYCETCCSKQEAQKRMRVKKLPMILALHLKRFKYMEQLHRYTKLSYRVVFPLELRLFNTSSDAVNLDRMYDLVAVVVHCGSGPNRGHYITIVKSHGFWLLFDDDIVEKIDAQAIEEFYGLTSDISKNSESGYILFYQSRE
In short: as §1

USP47 = target: T2, USP47 (UniProt Q96K76)
T2 sequence (whole entry): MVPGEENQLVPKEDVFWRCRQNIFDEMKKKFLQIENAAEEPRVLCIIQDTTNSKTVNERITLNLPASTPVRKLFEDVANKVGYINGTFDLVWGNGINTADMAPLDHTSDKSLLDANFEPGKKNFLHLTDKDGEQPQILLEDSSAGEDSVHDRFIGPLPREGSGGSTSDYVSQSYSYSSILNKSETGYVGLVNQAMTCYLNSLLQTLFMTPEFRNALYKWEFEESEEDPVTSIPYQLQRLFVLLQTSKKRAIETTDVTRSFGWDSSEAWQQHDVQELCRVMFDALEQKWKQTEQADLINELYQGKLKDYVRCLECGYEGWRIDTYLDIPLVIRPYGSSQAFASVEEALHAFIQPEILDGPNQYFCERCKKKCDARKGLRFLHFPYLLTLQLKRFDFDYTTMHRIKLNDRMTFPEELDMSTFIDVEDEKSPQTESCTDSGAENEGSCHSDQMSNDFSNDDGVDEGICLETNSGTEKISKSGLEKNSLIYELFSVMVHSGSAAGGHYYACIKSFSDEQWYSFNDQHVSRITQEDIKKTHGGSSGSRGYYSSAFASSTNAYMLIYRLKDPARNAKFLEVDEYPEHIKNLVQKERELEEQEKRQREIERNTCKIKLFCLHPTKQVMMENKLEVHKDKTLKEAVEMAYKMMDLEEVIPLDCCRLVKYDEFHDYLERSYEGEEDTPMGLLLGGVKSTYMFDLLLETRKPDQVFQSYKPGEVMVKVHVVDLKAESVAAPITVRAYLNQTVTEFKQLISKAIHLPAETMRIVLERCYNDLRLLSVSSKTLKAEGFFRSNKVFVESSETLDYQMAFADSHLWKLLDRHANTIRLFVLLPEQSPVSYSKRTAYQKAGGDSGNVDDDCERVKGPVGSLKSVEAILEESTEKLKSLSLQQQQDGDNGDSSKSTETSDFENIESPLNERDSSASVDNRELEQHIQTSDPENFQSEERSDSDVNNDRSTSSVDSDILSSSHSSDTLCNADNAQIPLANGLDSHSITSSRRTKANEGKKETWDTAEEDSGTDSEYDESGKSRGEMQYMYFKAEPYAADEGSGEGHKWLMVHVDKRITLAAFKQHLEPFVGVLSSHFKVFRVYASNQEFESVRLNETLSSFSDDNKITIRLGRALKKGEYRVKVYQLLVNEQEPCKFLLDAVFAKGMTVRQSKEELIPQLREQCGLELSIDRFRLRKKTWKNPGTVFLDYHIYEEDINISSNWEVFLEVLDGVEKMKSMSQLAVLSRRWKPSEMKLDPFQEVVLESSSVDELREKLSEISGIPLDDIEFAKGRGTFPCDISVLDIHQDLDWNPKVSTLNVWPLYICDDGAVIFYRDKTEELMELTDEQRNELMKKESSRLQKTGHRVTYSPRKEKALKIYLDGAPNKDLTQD
In short: as §1

USP48 = target: T3, USP48 (UniProt Q86UV5)
T3 sequence (whole entry): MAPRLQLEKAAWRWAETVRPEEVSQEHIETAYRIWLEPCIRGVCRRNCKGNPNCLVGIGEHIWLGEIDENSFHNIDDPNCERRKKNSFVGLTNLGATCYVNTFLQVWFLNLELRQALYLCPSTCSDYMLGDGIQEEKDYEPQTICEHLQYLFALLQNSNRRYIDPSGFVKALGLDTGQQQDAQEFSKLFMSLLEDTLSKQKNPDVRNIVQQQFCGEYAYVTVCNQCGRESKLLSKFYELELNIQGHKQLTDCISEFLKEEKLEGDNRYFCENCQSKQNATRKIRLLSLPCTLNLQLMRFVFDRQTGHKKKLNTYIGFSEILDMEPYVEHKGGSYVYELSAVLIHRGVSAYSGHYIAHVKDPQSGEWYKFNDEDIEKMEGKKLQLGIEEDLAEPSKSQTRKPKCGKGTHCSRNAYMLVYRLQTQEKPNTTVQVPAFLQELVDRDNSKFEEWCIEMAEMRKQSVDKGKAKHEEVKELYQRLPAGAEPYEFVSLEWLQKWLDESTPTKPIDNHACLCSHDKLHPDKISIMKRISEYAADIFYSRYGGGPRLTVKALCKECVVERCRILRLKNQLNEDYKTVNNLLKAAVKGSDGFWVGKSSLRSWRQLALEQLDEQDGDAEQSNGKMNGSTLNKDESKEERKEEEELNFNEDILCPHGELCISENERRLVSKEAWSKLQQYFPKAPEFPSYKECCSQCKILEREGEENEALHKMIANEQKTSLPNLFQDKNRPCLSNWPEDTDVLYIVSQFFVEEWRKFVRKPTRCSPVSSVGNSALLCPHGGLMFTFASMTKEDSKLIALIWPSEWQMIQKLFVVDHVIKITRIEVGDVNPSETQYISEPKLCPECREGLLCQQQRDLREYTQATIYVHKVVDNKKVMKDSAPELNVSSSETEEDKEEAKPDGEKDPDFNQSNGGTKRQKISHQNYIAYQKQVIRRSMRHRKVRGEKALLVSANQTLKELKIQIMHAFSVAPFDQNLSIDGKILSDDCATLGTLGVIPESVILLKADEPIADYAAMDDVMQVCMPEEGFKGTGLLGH
In short: as §1

USP5 = target: T4, USP5 (UniProt P45974)
T4 sequence (whole entry): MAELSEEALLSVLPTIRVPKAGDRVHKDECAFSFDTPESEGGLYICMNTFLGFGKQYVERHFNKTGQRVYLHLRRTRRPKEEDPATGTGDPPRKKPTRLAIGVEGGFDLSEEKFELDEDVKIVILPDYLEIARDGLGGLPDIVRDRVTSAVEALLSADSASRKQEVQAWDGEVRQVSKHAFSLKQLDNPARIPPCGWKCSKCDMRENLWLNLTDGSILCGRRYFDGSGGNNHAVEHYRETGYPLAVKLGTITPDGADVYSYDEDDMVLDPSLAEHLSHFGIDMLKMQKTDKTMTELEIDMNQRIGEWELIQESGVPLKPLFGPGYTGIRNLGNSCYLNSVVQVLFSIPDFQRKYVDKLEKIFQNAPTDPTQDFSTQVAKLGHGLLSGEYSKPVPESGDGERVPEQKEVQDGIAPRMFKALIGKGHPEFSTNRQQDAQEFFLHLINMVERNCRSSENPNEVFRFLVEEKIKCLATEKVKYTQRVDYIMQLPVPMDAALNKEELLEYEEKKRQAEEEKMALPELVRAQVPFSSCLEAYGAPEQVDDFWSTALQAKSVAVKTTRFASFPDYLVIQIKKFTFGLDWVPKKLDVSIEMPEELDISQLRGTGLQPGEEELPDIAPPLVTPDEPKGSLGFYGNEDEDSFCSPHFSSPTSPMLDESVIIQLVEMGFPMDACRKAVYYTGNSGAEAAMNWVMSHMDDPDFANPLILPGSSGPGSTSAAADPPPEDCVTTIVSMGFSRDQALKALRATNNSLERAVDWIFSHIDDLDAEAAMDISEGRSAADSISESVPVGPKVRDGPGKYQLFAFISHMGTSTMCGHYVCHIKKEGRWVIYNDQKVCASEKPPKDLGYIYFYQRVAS
In short: as §1

USP54 = USP54 (UniProt Q70EL1)
Sequence of USP54 (Q70EL1 whole entry): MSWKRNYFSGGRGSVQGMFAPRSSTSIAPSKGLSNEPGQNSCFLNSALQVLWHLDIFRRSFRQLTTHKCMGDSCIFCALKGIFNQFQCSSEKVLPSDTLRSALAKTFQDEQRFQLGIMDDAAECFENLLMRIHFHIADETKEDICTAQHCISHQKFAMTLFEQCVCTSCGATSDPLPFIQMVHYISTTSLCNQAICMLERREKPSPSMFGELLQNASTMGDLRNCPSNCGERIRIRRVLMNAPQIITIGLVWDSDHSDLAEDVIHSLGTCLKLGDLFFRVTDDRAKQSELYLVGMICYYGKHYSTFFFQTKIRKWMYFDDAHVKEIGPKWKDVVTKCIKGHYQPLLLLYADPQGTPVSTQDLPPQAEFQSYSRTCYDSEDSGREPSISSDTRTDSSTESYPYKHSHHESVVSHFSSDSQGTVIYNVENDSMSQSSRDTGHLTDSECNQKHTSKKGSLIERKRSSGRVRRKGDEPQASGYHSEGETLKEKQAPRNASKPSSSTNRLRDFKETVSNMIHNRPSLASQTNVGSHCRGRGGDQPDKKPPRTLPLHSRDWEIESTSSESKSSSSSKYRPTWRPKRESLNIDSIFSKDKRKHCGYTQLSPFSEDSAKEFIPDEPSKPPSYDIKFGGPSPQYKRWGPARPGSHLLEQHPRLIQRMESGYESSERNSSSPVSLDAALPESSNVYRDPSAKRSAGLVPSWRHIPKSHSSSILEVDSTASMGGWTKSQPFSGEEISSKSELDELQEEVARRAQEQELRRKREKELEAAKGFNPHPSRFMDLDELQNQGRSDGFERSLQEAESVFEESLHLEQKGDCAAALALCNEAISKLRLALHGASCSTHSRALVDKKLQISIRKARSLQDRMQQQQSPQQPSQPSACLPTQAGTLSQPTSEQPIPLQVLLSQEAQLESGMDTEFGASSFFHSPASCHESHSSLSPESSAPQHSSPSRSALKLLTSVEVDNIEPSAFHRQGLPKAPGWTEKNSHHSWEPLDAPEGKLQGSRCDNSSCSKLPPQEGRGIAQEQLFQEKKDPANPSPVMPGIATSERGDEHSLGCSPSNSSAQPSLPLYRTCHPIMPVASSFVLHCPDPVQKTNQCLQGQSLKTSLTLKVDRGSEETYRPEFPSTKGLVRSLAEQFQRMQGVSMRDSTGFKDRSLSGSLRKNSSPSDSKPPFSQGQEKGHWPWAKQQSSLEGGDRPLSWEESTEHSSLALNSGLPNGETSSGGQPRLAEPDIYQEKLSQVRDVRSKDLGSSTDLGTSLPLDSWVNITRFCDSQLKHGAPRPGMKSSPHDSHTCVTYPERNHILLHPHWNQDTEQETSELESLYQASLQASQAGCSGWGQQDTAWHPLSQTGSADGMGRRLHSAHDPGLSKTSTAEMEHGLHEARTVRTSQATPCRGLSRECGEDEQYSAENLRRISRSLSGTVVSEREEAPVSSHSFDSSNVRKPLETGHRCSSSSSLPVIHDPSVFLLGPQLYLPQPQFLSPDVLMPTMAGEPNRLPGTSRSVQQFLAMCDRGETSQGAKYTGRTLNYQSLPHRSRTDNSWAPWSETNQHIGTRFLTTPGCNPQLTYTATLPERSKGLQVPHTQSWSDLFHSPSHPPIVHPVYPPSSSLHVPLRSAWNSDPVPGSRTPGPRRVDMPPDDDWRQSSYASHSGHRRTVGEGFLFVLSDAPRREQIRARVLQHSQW
In short: as §1

USP7 = USP7 (UniProt Q93009)
Sequence of USP7 (Q93009 whole entry, looked up): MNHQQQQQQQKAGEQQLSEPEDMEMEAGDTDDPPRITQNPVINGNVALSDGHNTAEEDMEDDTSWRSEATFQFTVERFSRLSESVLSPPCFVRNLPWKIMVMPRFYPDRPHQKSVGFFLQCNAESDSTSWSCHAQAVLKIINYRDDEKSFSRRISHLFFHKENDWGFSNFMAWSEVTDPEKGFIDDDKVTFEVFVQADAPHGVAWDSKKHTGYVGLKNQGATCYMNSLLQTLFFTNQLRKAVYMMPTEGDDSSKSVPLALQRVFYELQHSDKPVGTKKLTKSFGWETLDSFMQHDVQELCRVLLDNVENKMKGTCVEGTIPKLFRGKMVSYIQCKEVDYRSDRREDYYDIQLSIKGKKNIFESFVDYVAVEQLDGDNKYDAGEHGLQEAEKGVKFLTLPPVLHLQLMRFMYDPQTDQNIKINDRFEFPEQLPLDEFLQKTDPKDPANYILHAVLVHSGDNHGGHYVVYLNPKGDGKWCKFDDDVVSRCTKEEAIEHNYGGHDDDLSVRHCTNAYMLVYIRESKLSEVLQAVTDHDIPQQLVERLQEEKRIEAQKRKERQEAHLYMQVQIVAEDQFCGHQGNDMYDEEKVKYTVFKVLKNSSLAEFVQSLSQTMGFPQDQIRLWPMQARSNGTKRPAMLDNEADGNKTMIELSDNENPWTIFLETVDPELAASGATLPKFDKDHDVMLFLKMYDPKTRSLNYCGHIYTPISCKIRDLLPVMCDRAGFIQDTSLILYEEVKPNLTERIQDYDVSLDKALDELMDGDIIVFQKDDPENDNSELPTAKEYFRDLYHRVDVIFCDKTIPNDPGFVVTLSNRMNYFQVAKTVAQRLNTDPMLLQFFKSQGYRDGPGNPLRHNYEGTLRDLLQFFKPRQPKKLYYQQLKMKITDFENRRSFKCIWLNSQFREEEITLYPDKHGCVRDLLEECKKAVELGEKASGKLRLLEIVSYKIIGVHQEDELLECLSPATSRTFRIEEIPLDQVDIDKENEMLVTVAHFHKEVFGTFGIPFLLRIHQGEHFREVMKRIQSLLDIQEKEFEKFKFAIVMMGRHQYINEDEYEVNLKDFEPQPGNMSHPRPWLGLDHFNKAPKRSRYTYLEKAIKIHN
In short: as §1

USP8 = target: T5, USP8 (UniProt P40818)
T5 sequence (whole entry): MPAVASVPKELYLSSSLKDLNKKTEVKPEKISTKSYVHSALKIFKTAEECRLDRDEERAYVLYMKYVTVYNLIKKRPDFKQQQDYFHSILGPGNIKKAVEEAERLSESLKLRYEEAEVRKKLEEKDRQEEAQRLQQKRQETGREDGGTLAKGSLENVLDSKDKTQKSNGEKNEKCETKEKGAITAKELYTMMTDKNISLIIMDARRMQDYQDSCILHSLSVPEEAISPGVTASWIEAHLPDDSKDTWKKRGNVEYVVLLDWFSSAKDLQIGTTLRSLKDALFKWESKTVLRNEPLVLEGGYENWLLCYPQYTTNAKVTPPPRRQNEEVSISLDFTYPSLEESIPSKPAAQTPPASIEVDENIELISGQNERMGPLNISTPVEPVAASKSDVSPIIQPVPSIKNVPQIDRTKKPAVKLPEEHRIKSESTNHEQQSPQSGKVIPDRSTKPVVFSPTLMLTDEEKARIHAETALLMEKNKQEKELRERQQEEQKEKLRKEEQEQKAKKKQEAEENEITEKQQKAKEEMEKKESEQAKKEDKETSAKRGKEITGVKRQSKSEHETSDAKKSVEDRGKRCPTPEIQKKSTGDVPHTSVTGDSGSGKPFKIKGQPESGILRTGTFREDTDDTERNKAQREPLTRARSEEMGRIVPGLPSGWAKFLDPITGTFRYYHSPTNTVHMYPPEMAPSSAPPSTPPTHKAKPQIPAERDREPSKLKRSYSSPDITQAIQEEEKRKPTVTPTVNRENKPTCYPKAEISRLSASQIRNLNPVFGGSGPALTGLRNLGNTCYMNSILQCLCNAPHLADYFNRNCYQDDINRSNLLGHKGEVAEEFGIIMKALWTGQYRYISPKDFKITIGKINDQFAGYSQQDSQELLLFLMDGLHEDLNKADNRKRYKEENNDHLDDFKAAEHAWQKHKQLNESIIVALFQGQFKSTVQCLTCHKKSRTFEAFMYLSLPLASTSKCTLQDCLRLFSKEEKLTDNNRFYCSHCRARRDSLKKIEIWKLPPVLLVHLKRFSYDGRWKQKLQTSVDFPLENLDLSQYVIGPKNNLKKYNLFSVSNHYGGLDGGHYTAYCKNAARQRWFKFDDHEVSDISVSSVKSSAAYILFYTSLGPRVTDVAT
In short: as §1

Measured: log2 ratio of Biotin-Ahx-Ub-VS probe labelling

CN(CCc1ncc(Br)cn1)C(=O)CCl.Cl
inactive: USP42 0.325 | USP46 -0.136 | USP47 -0.331 | USP48 -0.46 | USP5 0.24 | USP54 0.619 | USP7 -0.266 | USP8 -0.602
